Whole data set: some 18,000 sequences, median “log2 normalized intensity” near 0.36, cut for the highest 2% near 7.3. Shown is part of a subset that was picked to be rich in the highest values.

In this experiment the target is T1, HNF4alpha8 (COS-7 nuclear extract) (Homo sapiens, UniProt P41235-5 1-452).
T1 sequence: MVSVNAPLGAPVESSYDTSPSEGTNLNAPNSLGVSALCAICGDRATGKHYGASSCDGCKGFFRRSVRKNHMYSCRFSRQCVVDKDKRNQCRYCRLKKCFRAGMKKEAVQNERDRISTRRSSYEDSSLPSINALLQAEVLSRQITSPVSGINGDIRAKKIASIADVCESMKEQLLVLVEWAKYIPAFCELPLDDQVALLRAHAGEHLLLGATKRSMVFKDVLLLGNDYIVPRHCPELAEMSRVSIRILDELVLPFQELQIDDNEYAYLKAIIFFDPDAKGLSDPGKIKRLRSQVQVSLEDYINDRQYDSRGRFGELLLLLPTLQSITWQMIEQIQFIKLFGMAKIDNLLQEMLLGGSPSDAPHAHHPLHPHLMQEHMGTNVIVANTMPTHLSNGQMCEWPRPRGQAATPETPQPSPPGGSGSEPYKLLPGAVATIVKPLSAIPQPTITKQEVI
The experiment can be described thus: protein-binding microarray; COS-7 nuclear extract on double-stranded Agilent 4x180k PBM; binding buffer, salt, pH and temperature not given in the material; high values mean tight binding. As to conditions: chain copies: 2; label: 3' end of strand 1 on the slide; dsDNA, one strand shown. The procedure, abridged:
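Binding signal is the background-corrected, normalized gProcessedSignal calculated by Agilent software. It was measured by applying nuclear extracts of COS-7 cells transiently transfected with a human HNF4α isoform expression vector to a custom Agilent SurePrint G3 4x180k array of ~44,000 double-stranded ~60-nt test sequences in quadruplicate, then imaging bound HNF4α on an Agilent G2565CA scanner at 2-µm resolution.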
As for “GAACAGCAAGACTTTGGCCCTGCAGACTTTGCCTAGGGAGATTAGAGTATCGGTCGA”, the binding signal stood at 3.02 log2 normalized intensity.

Take “TGTCCCTCCTGACCTTTGGACTTGATAGAGGCCTAGGGAGATTAGAGTATCGGTCGA”: the binding signal came to 9.7 log2 normalized intensity.

“GTCAAAACTTTGTTTGAGTTCCAAAGTCCAGCCTAGGGAGATTAGAGTATCGGTCGA”: the binding signal is 7.18 log2 normalized intensity.

Turning to “CGCTGCGGGTCACGTGCCGCTGCGGGTCACGCCTAGGGAGATTAGAGTATCGGTCGA”, the binding signal was 2.61 log2 normalized intensity.

For “AACTTTTCCATGTCCAAAGGTCTTCATGAGGCCTAGGGAGATTAGAGTATCGGTCGA”, the binding signal came to 4.33 log2 normalized intensity.

Consider “GCTCTCCGTGGACTTTGCCCCCTACAGTTTGCCTAGGGAGATTAGAGTATCGGTCGA”, for which the binding signal amounted to 10.5 log2 normalized intensity.

Take “CTGACCTTTGCCCCCAGCCTCTCACAGTAGGCCTAGGGAGATTAGAGTATCGGTCGA”: the binding signal is 7.53 log2 normalized intensity.

On to “TCACTGACCTCTGCCCTACTGTATATCCTGGCCTAGGGAGATTAGAGTATCGGTCGA”, for which the binding signal was found to be 2.89 log2 normalized intensity.

Turning to “AGTTCAATTTCCAACAAATGAAACTAAAGGGCCTAGGGAGATTAGAGTATCGGTCGA”, the binding signal was found to be -0.972 log2 normalized intensity.

“CTTTCATCTTTGCGGTGAGCATTTGTTTAGGCCTAGGGAGATTAGAGTATCGGTCGA”: the binding signal is 0.99 log2 normalized intensity.

With “CTGTGCTTTGTTTACTTAACCTTTGATCATGCCTAGGGAGATTAGAGTATCGGTCGA”, the binding signal worked out at 7.84 log2 normalized intensity.

Regarding “TATTCCTTGTCCTTGACCCTTCCTCCCATTGCCTAGGGAGATTAGAGTATCGGTCGA”, the binding signal was found to be 4.01 log2 normalized intensity.

For the sequence “ATGGTTAAGGTGAAAGTCCGACTTTTAAGAGCCTAGGGAGATTAGAGTATCGGTCGA”, the binding signal amounted to 4.06 log2 normalized intensity.

In the case of “GGTCAAAGTACATCCCCTAAAACATCAAATGCCTAGGGAGATTAGAGTATCGGTCGA”, the binding signal worked out at 3.45 log2 normalized intensity.

“AGAGGACAGAAGAAGGAAAAGGCCTGACCTGCCTAGGGAGATTAGAGTATCGGTCGA”: the binding signal worked out at 1.07 log2 normalized intensity.

“GCTATCTTATCTTTGACCTTACCAGCCCACGCCTAGGGAGATTAGAGTATCGGTCGA”: the binding signal turned out to be 2.94 log2 normalized intensity.

Consider “AGTGAGCCAAGGTACCCTGGCTTGTAATTCGCCTAGGGAGATTAGAGTATCGGTCGA”, for which the binding signal was determined as -0.844 log2 normalized intensity.

Regarding “CCTGCATATCCTGACTGCTGACCTTTAAGCGCCTAGGGAGATTAGAGTATCGGTCGA”, the binding signal stood at 5.56 log2 normalized intensity.

In the case of “TTCCTGGCCTCTCTGCAAATTTGCCTTGTCGCCTAGGGAGATTAGAGTATCGGTCGA”, the binding signal stood at 0.448 log2 normalized intensity.

Turning to “CAACCCATCCAACTCCTTGAGAAGTACAACGCCTAGGGAGATTAGAGTATCGGTCGA”, the binding signal was found to be -0.809 log2 normalized intensity.

As for “CACCTTTGGATCCAGCTCCTGATGTTTGGTGCCTAGGGAGATTAGAGTATCGGTCGA”, the binding signal is 2.43 log2 normalized intensity.

As for “AAATCATGGATCTGTGCTCAGATCCTGCTCGCCTAGGGAGATTAGAGTATCGGTCGA”, the binding signal was found to be -0.984 log2 normalized intensity.

For the sequence “ATCTAGGTGAGGGATGAGGACTTTGATCAGGCCTAGGGAGATTAGAGTATCGGTCGA”, the binding signal stood at 6.79 log2 normalized intensity.

Turning to “TCTCAGGTGAGCAGAGGGAGGACAAAGTTCGCCTAGGGAGATTAGAGTATCGGTCGA”, the binding signal was 5.01 log2 normalized intensity.

“CTAAGAGATTTGAATATGTACATGGACTTTGCCTAGGGAGATTAGAGTATCGGTCGA”: the binding signal is 6.92 log2 normalized intensity.

For the sequence “CCTCTCAGGAATGTGGATGCTAAAAGTGAAGCCTAGGGAGATTAGAGTATCGGTCGA”, the binding signal worked out at -0.262 log2 normalized intensity.

In the case of “GAGTTATCTTCCTCCCCCCTTGGCTACATGGCCTAGGGAGATTAGAGTATCGGTCGA”, the binding signal was 4.15 log2 normalized intensity.

Regarding “GGACTTTGAACCTTGGGTCTGTAATCTCACGCCTAGGGAGATTAGAGTATCGGTCGA”, the binding signal was found to be 7.84 log2 normalized intensity.

Turning to “GGTCAGCAATGTGGACTTTGTCCTGTGGGCGCCTAGGGAGATTAGAGTATCGGTCGA”, the binding signal was 8.67 log2 normalized intensity.

Turning to “AAAAGTGACCTTTGCTCCAGTTCCCAATAAGCCTAGGGAGATTAGAGTATCGGTCGA”, the binding signal turned out to be 7.02 log2 normalized intensity.

As to “TTCTCTGTGACCTTTGGAAGGTGGGGGAGGGCCTAGGGAGATTAGAGTATCGGTCGA”, the binding signal worked out at 4.92 log2 normalized intensity.

Regarding “GTATGTTCTTAAGATAAGGACTGTTGGACCGCCTAGGGAGATTAGAGTATCGGTCGA”, the binding signal was 4.24 log2 normalized intensity.

Take “CCGCAGCGCTGGTGGCTGCAAGGTTTGTGTGCCTAGGGAGATTAGAGTATCGGTCGA”: the binding signal is 0.472 log2 normalized intensity.

In the case of “TTGAAGAAATGGTGGACTTTGTAGCTCAAAGCCTAGGGAGATTAGAGTATCGGTCGA”, the binding signal came out at 4.79 log2 normalized intensity.

As to “ACAGGGAAAGTATGGGTCAGCCCTGCCATCGCCTAGGGAGATTAGAGTATCGGTCGA”, the binding signal was -0.943 log2 normalized intensity.

For the sequence “TCACCAGGATGGGCCATGACCTTTACCCCCGCCTAGGGAGATTAGAGTATCGGTCGA”, the binding signal stood at 10 log2 normalized intensity.

Regarding “TCTAGATGGGGTTGAGCAGACTAAAGGACTGCCTAGGGAGATTAGAGTATCGGTCGA”, the binding signal stood at -0.482 log2 normalized intensity.

“TGGGCCAAAGGTCATACCTGTCTAGGTGGAGCCTAGGGAGATTAGAGTATCGGTCGA”: the binding signal is 4.74 log2 normalized intensity.

Consider “ATTTATCAAGATGAACTTTGACCCACCTACGCCTAGGGAGATTAGAGTATCGGTCGA”, for which the binding signal amounted to 8.8 log2 normalized intensity.

As to “TGCAGCAAAACTTTAGGACTTTGAACCTTGGCCTAGGGAGATTAGAGTATCGGTCGA”, the binding signal turned out to be 9.2 log2 normalized intensity.

For “ACCCCTGAATAGGTCTTGGAATGTGACGGCGCCTAGGGAGATTAGAGTATCGGTCGA”, the binding signal was found to be 1.5 log2 normalized intensity.

For the sequence “ACAGTAGACTTTTTTTTTCTTAATTGCCCTGCCTAGGGAGATTAGAGTATCGGTCGA”, the binding signal is 3.18 log2 normalized intensity.

These data come from article PMC10726135, “HNF4α isoforms regulate the circadian balance between carbohydrate and lipid metabolism in the liver”.
